High-throughput results (PubChem)
HCMV inh: inhibitors of human cytomegalovirus; HFF cells, HCMV-luciferase reporter, 72 h; active compounds read low; activity change, negative = inhibition, % at 57.5 µM; hit rate 4.5% among 410,000; in the data active = activity change below about -60%; inconclusive = no clear call, values can overlap the other calls; inactive = above about -39%; note: % is set by controls: 0 for no effect and ±100 for the full control effect
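After 16 h attachment at 37C, HFF cells received test compound and HCMV-luciferase (1 PFU/cell); reporter luminescence read 72 h later, data normalized against buffer-only and known inhibitor Salinomycin.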
Pf growth 48h: P. falciparum growth inhibition at 48 hours (one generation); P. falciparum luciferase growth in erythrocytes, 48 h; hit rate 5.9% among 310,000; AID 504832; Potency, µM (doses to about 28.7 µM), for the others: at the top dose activity change, negative = inhibition, actives largely listed as inhibitors; note: potency is the fitted concentration of half-maximal effect; % is set by controls: 0 for no effect and ±100 for the full control effect
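Firefly luciferase activity from engineered P. falciparum reports growth; inhibitors lower the luminescent signal. Cultures contained 2% hematocrit erythrocytes at 0.1% final parasitemia.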
HCV inhibitor: inhibitors of hepatitis C virus infection. hit rate 3.4% among 340,000. Huh7.5.1 HCVcc-Cre infection, luciferase reporter, 44 h. Potency, µM (highest dose often 41.8 µM), for inactives: at the highest dose activity change, negative = inhibition, actives largely listed as inhibitors. AID 651820; note: potency is the fitted concentration of half-maximal effect; % is set by controls: 0 for no effect and ±100 for the full control effect
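Antiviral activity was scored by luciferase reporter output from cells infected with HCVcc-Cre (~0.5 moi) in presence of compound, 44 h infection period, cells seeded 1,000/well 4 h prior.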
Pf growth 96h: inhibits malaria parasite growth, 96 h. P. falciparum luciferase reporter growth, 96 h. Potency, µM (top dose mostly 28.7 µM), for the others: at the top dose activity change, negative = inhibition, most hits filed as inhibitors. hit rate 6.9% among 320,000; note: potency is the fitted concentration of half-maximal effect; % is set by controls: 0 for no effect and ±100 for the full control effect
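Plates of compound plus infected erythrocytes (2% hematocrit, 0.05% parasitemia final) incubate 96 hours, 37 C, 5% CO2. Detection reagent added; reduced luminescence from the parasites' luciferase reporter flags inhibition.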
Shiga toxin inh: inhibitors of Shiga toxin in Vero cells; Vero cells, Shiga toxin protein synthesis inhibition reporter; inhibition, % at 38.7 µM; hit rate 9.2% among 290,000; AID 2315; in the data active = inhibition mostly above about 28%, no sharp cut-off; inactive = mostly below about 43%; note: 0% is about no effect
Cycloheximide cs: counter-screen hit for Shiga toxin inhibitors, cycloheximide; cell reporter, cycloheximide protein synthesis inhibition counterscreen; max response, %; hit rate 12% among 300,000; in the data active = max response mostly above about 13%, no sharp cut-off; inactive = mostly below about 14%; note: read at 38.3 µM for the half of the compounds with a filed dose; 0% is about no effect
* marks the source's active call; other numbers are inactive results; i = inactive; ? = inconclusive; · = no result shown; [ ] = dose if it differs, or a comment. The list is not random: actives were taken first. Their share in the collection is about 21%. Unless noted, calls come from the whole dose curve; as a rule, active = well fitted inhibition curve with a large enough effect; inconclusive = small, poorly fitted or top-dose-only effect, or another doubt; inactive = no such curve, though single readings can be large or run the other way.

SMILES	HCMV inh	Pf growth 48h	HCV inhibitor	Pf growth 96h	Shiga toxin inh	Cycloheximide cs
O=C(NC1CC1)C1CCN(c2ccc(S(=O)(=O)N3CCOCC3)cc2)CC1	27.5	4.15µM*	18.5%	-4.8%	1.2	-1.2
CCO[C@H]1OC(C(=O)N2CCN(Cc3ccc4c(c3)OCO4)CC2)=C[C@@H](c2ccccc2)[C@@H]1CCCO	-7.0	?	?	?	-11.7	-5.6
CCCNC(=O)c1ccc(Cn2c(SCC(=O)NC(C)C)nc3ccccc3c2=O)cc1	1.4	·	·	·	·	·
CCN(CC)CCn1c2c(c(SCC(=O)Nc3nc4ccccc4s3)nc1=O)CCC2	1.0	?	?	?	·	·
COc1cccc(N2CCN(C(=O)c3cc4c(s3)-c3ccccc3OC4)CC2)c1	86.5	-1.6%	10.3%	4.15µM*	-3.3	-1.1
COc1ccc(CCNC(=O)COc2cc(O)c3c(c2)OC(C)(C)CC3=O)cc1	0.0	3.7%	?	?	-2.7	-4.0
COc1ccc(NC(=O)Cn2cc(C(=O)c3ccc(C)c(C)c3)c(=O)c3cc(OC)ccc32)cc1	-0.4	·	·	·	·	·
COc1ccc(-c2c[n+]3c(n2-c2ccccc2)SCC3)cc1OC	?	1.31µM*	2.8%	?	-5.9	-2.8
COc1ccc(NC(=O)c2ccc3c(=O)n4nc(Nc5ccccc5C)sc4nc3c2)cc1Cl	2.0	·	·	·	·	·
O=C(Nc1ccc([N+](=O)[O-])cc1)c1ccc(Cn2cc([N+](=O)[O-])cn2)cc1	-67.6*	?	?	-0.2%	30.6	8.0
O=C(NC1CCCCC1NC(=O)c1cccs1)c1cccs1 (stereo not drawn)	-26.5	-5.3%	3.9%	?	-5.6	1.1
CC(Nc1ccc(S(=O)(=O)N2CCN(C)CC2)cc1[N+](=O)[O-])c1ccccc1 (stereo not drawn)	-9.5	?	?	?	·	·
Clc1ccc2c(c1)NC(c1ccncc1)=NC(c1cccs1)=N2	-0.8	·	·	·	·	·
COc1ccc(N(C)S(=O)(=O)c2cccc(C(=O)OCC(=O)N3CC(C)CC(C)C3)c2)cc1 (stereo not drawn)	-36.0	·	?	·	·	·
O=C(N/N=C/c1c(Cl)cccc1Cl)c1n[nH]c2c1CCCC2	?	107.6%	?	-7.0%	132.2*	93.7*
Cc1ccc2c(c1)N(C(=O)CCC(=O)NCCCN1CC(C)CC(C)C1)CCO2 (stereo not drawn)	-4.1	-6.5%	-7.3%	25.9%	-1.5	-0.7
COc1ccc(Nc2cc(C)nc3ncnn23)c(OC)c1	75.7	·	23.2%	2.94µM*	-4.6	-3.5
Cc1ccc(C(=O)COC(=O)c2ccc(O)cc2)cc1	-39.2	19.6%	-6.9%	68.0%	93.9*	33.1*
Cc1csc(NC(=O)c2ccc[nH]c2=O)n1	91.0	112.1%	7.7%	190.1%	·	35.6*
Cc1cc(/C=C2/NC(=O)N(c3ccccc3)C2=O)c(C)n1C(C)C	?	-9.3%	-17.5%	-44.1%	41.0*	40.0*
CC(=O)c1sc(NC(=O)CN2C(=O)C3CC=CCC3C2=O)nc1-c1ccccc1 (stereo not drawn)	-4.5	23.4%	4.3%	30.2%	·	·
C=CCn1c(SC(C)C(=O)NCCC2=CCCCC2)nc2ccccc2c1=O (stereo not drawn)	?	·	?	13.1µM*	-2.1	2.2
COc1ccc(C(=O)N2CCN(C(=O)COc3ccc(Br)cc3)CC2)cc1OC	20.8	·	·	·	·	·
COc1cc(NC(=O)COc2cc(O)c3c(c2)OC(C)(C)CC3=O)cc(OC)c1	-3.2	-22.9%	2.82µM*	?	3.2	6.7
Cc1ccc(-n2nnnc2SCC(=O)NCC2(N3CCOCC3)CCCCC2)c(C)c1	?	13.1µM*	?	?	·	·
SMILES	HCMV inh	Pf growth 48h	HCV inhibitor	Pf growth 96h	Shiga toxin inh	Cycloheximide cs
Cc1ccc(S(=O)(=O)N2CCC(=O)N(C(COCc3ccc(C(F)(F)F)cc3)Cc3ccccc3)CC2)cc1 (stereo not drawn)	-32.8	?	?	7.38µM*	-13.6	5.9
COc1ccc(NC(=O)N2CCN(C(=O)C3CCCO3)CC2)cc1 (stereo not drawn)	6.4	61.0%	7.5%	12.3%	20.0	2.9
COc1ccc2c(c1)c1c(c(=O)n(-c3ccc(C)cc3)c(=O)n1CC(=O)N1CCCC1)n2C	-14.1	·	·	·	·	·
CNC(=O)c1ccc(-c2sc3nc(N4CCOCC4)c4c(c3c2N)CC(C)(C)OC4)o1	115.7	?	?	?	12.5	-3.8
FC(F)(F)c1cccc(CNC2c3ccccc3-c3ccccc32)c1	-5.6	?	26.4%	?	8.1	1.2
CCOC(=O)c1ccc2c(c1)n(CCCS(=O)(=O)[O-])c(/C=C/c1ccc(Cl)cc1)[n+]2CC	?	9.28µM*	?	?	-0.8	6.9
O=C(Nc1ccccc1)OCCN1CCOCC1	-11.7	·	-1.6%	·	·	·
CN1CCN(c2ccc(S(=O)(=O)N3CCCCC3)cc2NC(=O)Cc2c(F)cccc2Cl)CC1	-18.0	?	3.7%[8.37 µM]	?	·	·
COc1cccc(C(=O)N2CCN(c3ccc(N4CCOCC4)nn3)CC2)c1	-0.4	-19.2%	-10.3%	?	·	·
COc1cc2c(cc1OC)-c1c3c(cc4c1[C@@H](C2)N(C)CC4)OCO3	-75.6*	?	?	?	-24.3	-5.4
CCOc1ccc(NC(=S)N(CCN2CCOCC2)Cc2cc3cc4c(cc3[nH]c2=O)OCCO4)cc1	18.2	?	-17.7%	?	8.3	-1.4
C/C(=C\COc1c2ccoc2cc2oc(=O)ccc12)CCC(O)C(C)(C)O (stereo not drawn)	·	·	·	·	2.6	-7.7
O=C(NC1CCCC1)c1ccc2c(=O)n(Cc3ccccc3)c(SCc3ccccc3)nc2c1	-12.9	·	·	·	·	·
Clc1ccc(CN2CCSCC2)cc1Cl	-1.1	-15.2%	19.8%	-18.2%	-2.1	-3.0
CCCC(=O)NC(NC(=S)Nc1ccc(S(N)(=O)=O)cc1)C(Cl)(Cl)Cl (stereo not drawn)	-0.3	-21.0%	6.5%	?	-11.7	-1.5
CN(Cc1cnccn1)Cc1c(C(=O)N2CCc3ccccc3C2)nc2ccc(Cl)cn12	?	11.7µM*	-20.8%	?	-24.7	-1.6
CCSc1nnc(SCC(=O)c2c(N)n(C)c(=O)n(C)c2=O)s1	-39.5	?	6.1%	4.15µM*	·	·
Cc1ccc(S(=O)(=O)N(C)CC(O)Cn2c3ccccc3c3ccccc32)cc1 (stereo not drawn)	-8.6	?	-19.6%	-24.8%	-17.3	12.2
Cc1nc(-c2cccc(NC(=O)c3cccs3)c2)cs1	18.8	?	?	?	32.7	16.5*
O=C(N/C(=C\c1ccc([N+](=O)[O-])cc1)C(=O)N1CCOCC1)c1ccco1	34.8	4.4%	-7.4%	21.0%	-10.1	-4.7
Cc1ccc(S(=O)(=O)CCC(=O)Nc2nc(-c3ccccn3)cs2)cc1	?	13.1µM*	12.6µM*	10.4µM*	·	·
NCCCC[C@H](NC(=O)[C@H](CS)NC(=O)[C@@H](N)Cc1cnc[nH]1)C(=O)N[C@@H](Cc1ccccc1)C(=O)N[C@@H](Cc1c[nH]c2ccccc12)C(=O)N[C@@H](Cc1c[nH]c2ccccc12)C(=O)O	·	·	·	·	-4.9	-1.5
